outcome, Potency and activity change, negative = cytotoxicity data for eight compounds are collected here from PubChem BioAssay (NCATS).

The structures appear in SMILES notation. Unmarked numbers belong to inactive results. Inconclusive results are not listed. Calls of active or inactive are those of the source. Unless noted, the call rests on the fitted dose curve; in most records, active means well fitted curve in the direction sought with a large enough effect; inconclusive means small, poorly fitted or top-dose-only effect, or another doubt; inactive means no such curve, though single readings can be large; an effect the other way counts as inactive or inconclusive.

For assay [1], the target named is Dual specificity protein kinase CLK4 (Homo sapiens) (UniProt Q9HAZ1). Briefly: qHTS Assay for Inhibitors of CDC-like Kinase 4 (ADP-FP Assay) (AID 1795).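 Further: recombinant human CLK4 phosphorylating RS repeat peptide at 1 µM ATP; on the % scale 0 is the no-effect control and ±100 the full control effect; nearly all actives have a fitted effect of over 60% in size.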 To be noted: Transcreener ADP fluorescence polarization; series mostly up to 50 µM. The procedure, abridged: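 Kinase activity was followed as ADP output, converted from fluorescence polarization with a calibration curve. Reactions ran one hour at low ATP (1 uM) with RS peptide substrate.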
Sequence of Dual specificity protein kinase CLK4 (Homo sapiens) (Q9HAZ1 whole entry, looked up): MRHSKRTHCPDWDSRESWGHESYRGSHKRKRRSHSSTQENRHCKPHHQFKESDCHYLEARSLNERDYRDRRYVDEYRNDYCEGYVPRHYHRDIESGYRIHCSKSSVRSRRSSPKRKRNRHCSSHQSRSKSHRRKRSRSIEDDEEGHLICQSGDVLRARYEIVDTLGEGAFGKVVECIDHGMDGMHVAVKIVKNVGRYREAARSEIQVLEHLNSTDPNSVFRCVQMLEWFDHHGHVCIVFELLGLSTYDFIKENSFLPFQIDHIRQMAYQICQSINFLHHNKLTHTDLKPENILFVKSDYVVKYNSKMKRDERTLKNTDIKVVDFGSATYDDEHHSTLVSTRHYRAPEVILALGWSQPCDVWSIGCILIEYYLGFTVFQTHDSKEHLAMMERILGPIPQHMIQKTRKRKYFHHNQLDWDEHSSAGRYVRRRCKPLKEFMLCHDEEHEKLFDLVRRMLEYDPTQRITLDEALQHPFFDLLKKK

Assay [2] concerns the target Guanine nucleotide-binding protein G(i) subunit alpha-1 (Homo sapiens) (UniProt P63096). Briefly: qHTS Assay for Inhibitors of RGS12 GoLoco Motif Activity (Green Fluorophore) (AID 879).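 Further: 0% = labeled peptide with Gαi1 and full inhibition = labeled peptide alone without protein; negative values mean loss of peptide binding seen as reduced polarization.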 To be noted: Galphai1/FITC-RGS12 GoLoco peptide, fluorescence polarization; series mostly up to 57.1 µM. In a few lines: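 A drop in FITC polarization marked displacement of the FITC-tagged RGS12 GoLoco peptide (10 nM) from Gαi1 (50 nM). Compounds were incubated 10 min at room temperature in Tris pH 7.5 buffer containing 150 mM NaCl, 0.1 mM GDP and 0.05% NP40; unlabeled peptide titration served as control.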
(In general: In qHTS, concentration-response curves come from the screen itself.)

The nature of assay [3]: qHTS Assay for Identification of Small Molecule Antagonists for NFkB Signaling Pathway (AID 895; active means well fitted inhibition curve with a large enough effect in the signal ratio, with a control signal flat, not every such curve was filed as active; the % refers to the signal ratio; further: potency means the concentration at half of the fitted maximal effect). Particulars: NFkB beta-lactamase reporter cells, FRET ratio 460/530; series mostly up to 38.3 µM. The procedure, abridged:
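Beta-lactamase reporter read-out (460 and 530 nm emission ratio, 405 nm excitation, 2 hrs substrate loading RT) after 5 hr stimulation with 10 pM TNF alpha in compound-treated NFkB-bla ME-180 cells in low-serum medium.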

Assay [4] concerns the target Pyruvate kinase (Leishmania mexicana) (UniProt Q27686). Briefly: qHTS Validation Assay for Inhibitors of Leishmania Mexicana Pyruvate Kinase (AID 945).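 Further: 0% = DMSO only neutral control wells.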 Particulars: purified L. mexicana pyruvate kinase, enzyme activity, E451W mutant enzyme; series mostly up to 57.5 µM. The procedure, abridged: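 LmPYK E451W 0.2 nM; 0.5 mM PEP, 0.1 mM ADP, 7 mM MgCl2, 50 mM KCl, imidazole pH 7.2, 0.01% Tween 20, 0.05% BSA; 1 h RT; PKLight luminescence; DMSO-normalized.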

The target in assay [5] is Pyruvate kinase PKM (Homo sapiens) (UniProt P14618). Description: qHTS Assay for Activators of Human Muscle Pyruvate Kinase (AID 954; active means well fitted curve in the direction sought with a large enough effect, not every such curve was filed as active;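 further: 0% = uninhibited enzyme and -100% = no enzyme or full thiadiazolimine inhibition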). Particulars: purified human muscle pyruvate kinase, luciferase-coupled luminescence, 1 h; series mostly up to 57.5 µM. In a few lines: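 Screening used highly purified human pyruvate kinase M2 under submaximal activity, with PEP at its Km and ADP below Km. After an hour at room temperature, ATP was read by luciferase luminescence.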
Sequence of Pyruvate kinase PKM (Homo sapiens) (P14618 whole entry, looked up): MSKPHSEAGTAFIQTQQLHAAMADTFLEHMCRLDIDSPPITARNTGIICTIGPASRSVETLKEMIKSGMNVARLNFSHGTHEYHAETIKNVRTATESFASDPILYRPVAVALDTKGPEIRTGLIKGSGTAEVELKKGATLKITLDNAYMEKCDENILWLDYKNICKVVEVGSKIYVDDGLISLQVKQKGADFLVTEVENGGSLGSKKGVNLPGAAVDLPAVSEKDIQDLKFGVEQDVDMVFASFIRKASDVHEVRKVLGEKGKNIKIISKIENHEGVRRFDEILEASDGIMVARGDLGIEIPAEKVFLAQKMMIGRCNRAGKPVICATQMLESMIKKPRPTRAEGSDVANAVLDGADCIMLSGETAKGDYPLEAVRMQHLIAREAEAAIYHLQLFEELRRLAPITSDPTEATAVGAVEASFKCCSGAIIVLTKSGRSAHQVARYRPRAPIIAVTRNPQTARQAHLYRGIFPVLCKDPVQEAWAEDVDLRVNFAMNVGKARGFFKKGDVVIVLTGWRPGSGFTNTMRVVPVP

Assay [6] has as its target Alpha-galactosidase A (Homo sapiens) (UniProt P06280). Briefly: Counterscreen for Glucocerebrosidase Inhibitors: qHTS Assay for Human alpha-Galactosidase at pH 4.5 (AID 992). Further: 0% is about no effect. To be noted: purified enzyme, fluorogenic substrate; series mostly up to 76.9 µM. In a few lines:
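Each compound is preincubated briefly with 2 nM enzyme before substrate addition (80 uM); plates then sit 20 min at ambient temperature, are quenched with 1M NaOH/1M glycine, and read fluorometrically.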

The target in assay [7] is alpha-glucosidase (Oryza sativa, rice) (UniProt Q653V4). Description: Counterscreen for Glucocerebrosidase Inhibitors: qHTS Assay for Rice alpha-Glucosidase at pH 5.0 (AID 997).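 Further: 0% = full activity with enzyme and -100% = basal without enzyme.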 To be noted: rice alpha-glucosidase enzyme activity; series mostly up to 76.9 µM. The procedure, abridged:
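Endpoint fluorogenic assay at pH 5.0: compounds (0.7 nM to 77 uM) titrated against 4 nM rice enzyme and 400 uM 4-MU-alpha-glucoside for 20 min at room temperature; NaOH/glycine stop, read ex 365/em 440 nm, Hill-fitted AC50.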
For orientation: A counterscreen serves to expose hits that act by an unwanted route or on another target.

For assay [8], the target named is Alpha-galactosidase (Coffea arabica) (UniProt Q42656). Briefly: Counterscreen for Glucocerebrosidase Inhibitors: qHTS Assay for Coffee Bean alpha-Galactosidase at pH 5.9 (AID 998).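 Further: plate controls were uninhibited enzyme for no effect and no-enzyme basal signal for full effect.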 To be noted: coffee bean alpha-galactosidase enzyme assay; series mostly up to 76.9 µM. The procedure, abridged:
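Fluorogenic 4-MU substrate hydrolysis, 80 uM substrate and 2 nM coffee bean alpha-galactosidase, pH 5.9 citrate buffer, 20 min at room temperature, then NaOH/glycine stop. Titration 0.7 nM–77 uM, normalized to no-enzyme and enzyme controls, AC50 via Hill equation.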

A short description of assay [9]: Cell Viability - BJ (AID 421; calls by dose curve;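 further: potency means the concentration at half of the fitted maximal effect; cells exposed to compound for 40 hours at 37 °C before readout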). Particulars: BJ fibroblast viability, qHTS. In a few lines: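 Quantitative HTS: ATP depletion in BJ cells after 40 hr compound exposure in complete culture medium, detected with CellTiter-Glo; AC50 from standard Hill fits.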
Assay [10] is described as follows: Cell Viability - Jurkat (AID 426;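 active means dose-dependent loss of cell ATP signal giving a full or clear fitted curve, ranked by lower potency value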;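 further: potency means the concentration at half of the fitted maximal effect; cells exposed to compound for 40 hours at 37 °C before ATP read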). To be noted: qHTS. The procedure, abridged:
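Cytotoxicity was scored as loss of cellular ATP, measured by luciferase-based luminescence, in Jurkat clone E6-1 cells after 40 h compound treatment; tamoxifen and doxorubicin served as positive controls.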

Assay [11] in a line: Cell Viability - Hek293 (AID 427;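 active means compounds whose dose-response curve shows a full or clear partial loss of cell viability, called from curve shape rather than a numeric limit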;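 further: potency means the concentration at half of the fitted maximal effect; cells exposed to compound for 40 hours at 37 °C before reading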). Particulars: qHTS. In a few lines:
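AC50 values derive from Hill-modelled concentration-response of ATP-based luminescence, normalized between DMSO-only and 100 uM tamoxifen controls. Cells were exposed in complete culture medium for 40 hr at 37 °C before detection.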

Assay [12] in a line: Cell Viability - HepG2 (AID 433; calls by dose curve;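 further: potency means the concentration at half of the fitted maximal effect; cells exposed to compound for 40 hours; potency for ATP loss meaning cytotoxicity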). Particulars: qHTS. In a few lines: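 In this qHTS format, a 40 h, 37 °C compound incubation of HepG2 cells in complete medium precedes a 20 min CellTiter-Glo step at room temperature. Tamoxifen and doxorubicin serve as positive controls; Hill-equation fits yield AC50.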
Assay [13] can be described thus: Cell Viability - MRC5 (AID 434; calls by dose curve;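 further: potency means the concentration at half of the fitted maximal effect; cells exposed to compound for 40 hours at 37 °C; potency reflects cytotoxicity seen as loss of intracellular ATP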). Particulars: MRC5 lung fibroblast viability, qHTS. In a few lines: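 AC50 values come from Hill-equation fits of intracellular ATP loss, measured by CellTiter-Glo luminescence. Normal lung fibroblasts (MRC5) had 40 hr compound treatment at 37 C, normalized between DMSO and 100 uM tamoxifen.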
Assay [14] is described as follows: Cell Viability - SK-N-SH (AID 435; calls by dose curve;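 further: potency means the concentration at half of the fitted maximal effect; compound exposure lasted 40 h at 37 °C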). Particulars: SK-N-SH neuroblastoma cell viability qHTS. In a few lines: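 Human neuroblastoma line, 40 h exposure at 37 °C, ATP quantified via luciferase luminescence; DMSO and 100 uM tamoxifen define 0 and 100% inhibition for AC50 fitting.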
Assay [15] is described as follows: Cell Viability - N2a (AID 540).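 Further: plate controls were DMSO alone for no effect and tamoxifen control for full effect; nearly all actives have a fitted effect of over 45% in size.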 Particulars: N2a mouse neuroblastoma cell viability; at 92.2 µM (top of the series). The procedure, abridged:
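In this qHTS cytotoxicity screen, ATP-dependent luciferase luminescence reports viable N2a cells after a 40 hr compound exposure in complete culture medium. Potencies are AC50 values from standard Hill equation fits.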

Assay [16] in a line: Cell Viability - NIH 3T3 (AID 541).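 Further: cells exposed to compound for 40 hours; plate controls were DMSO alone for no effect and tamoxifen positive control for full effect; nearly all actives have a fitted effect of over 25% in size.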 To be noted: NIH 3T3 cell viability, qHTS; activity change, negative = cytotoxicity: at 92.2 µM (top of the series). In a few lines:
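In this cytotoxicity screen, acute toxicity is scored as an ATP drop measured by CellTiter-Glo in NIH 3T3 fibroblasts following a 40 hr, 37 °C incubation with compound.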

Assay [17] can be described thus: qHTS Assay for Identification of Small Molecule Inducers of Hypoxia Response (AID 2120; active means well fitted curve in the direction sought with a large enough effect in the signal ratio, with a control signal flat, not every such curve was filed as active; the % refers to the signal ratio; further: 0% is about no effect). Particulars: hypoxia response reporter cells, beta-lactamase ratio readout; series mostly up to 104 µM. In a few lines: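 HRE-bla ME-180, 2500 cells/well, 0.5% dialyzed FBS medium; cpd titration, 17 h 37 degrees C; CCF4 2.5 h RT; Ex 405, Em 460/530 ratio -> %Activity, AC50.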

The target of assay [18] is Cytochrome P450 3A4 (Homo sapiens) (UniProt P08684). Briefly: qHTS for inhibitors of CYP3A4 against the NCATS DSHEA and TCM libraries (AID 1919971).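 Further: on the % scale 0 is the no-effect control and ±100 the full control effect; inhibition lowers luminescence from luciferin made by CYP3A4.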 To be noted: recombinant CYP3A4 enzyme activity, luminescence qHTS; series mostly up to 34.1 µM. In a few lines: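 Isoform-specific enzyme and substrate levels; enzyme-free wells as background. Reaction: 1x NADPH regenerating system, 30-45 min, room temperature, shielded from light; luminescent detection reagent added, 30 min.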
Sequence of Cytochrome P450 3A4 (Homo sapiens) (P08684 whole entry, looked up, canonical isoform): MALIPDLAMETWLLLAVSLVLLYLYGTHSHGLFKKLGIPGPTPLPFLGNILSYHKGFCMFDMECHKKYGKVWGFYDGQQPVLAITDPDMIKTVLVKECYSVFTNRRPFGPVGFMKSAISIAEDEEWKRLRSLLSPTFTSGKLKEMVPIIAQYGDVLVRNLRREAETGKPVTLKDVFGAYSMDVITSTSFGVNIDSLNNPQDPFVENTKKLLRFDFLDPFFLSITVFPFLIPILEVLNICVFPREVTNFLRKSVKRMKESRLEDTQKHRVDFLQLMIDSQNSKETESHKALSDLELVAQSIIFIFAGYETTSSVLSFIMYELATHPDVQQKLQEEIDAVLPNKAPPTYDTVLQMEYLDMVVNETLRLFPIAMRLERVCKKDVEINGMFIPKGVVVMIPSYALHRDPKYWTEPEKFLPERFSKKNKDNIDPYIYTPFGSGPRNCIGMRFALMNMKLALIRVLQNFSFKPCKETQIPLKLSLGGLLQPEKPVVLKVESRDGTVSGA

Assay [19] has as its target Cytochrome P450 2D6 (Homo sapiens) (UniProt P10635). Description: qHTS for inhibitors of CYP2D6 against the NCATS DSHEA and TCM libraries (AID 1919972). Further: potency means the concentration at half of the fitted maximal effect. Particulars: CYP2D6 enzymatic inhibition, luminescence qHTS; series mostly up to 34.1 µM. In a few lines: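 qHTS, concentration–response format with most substances from 19.5 nM. CYP2D6 + pro-luciferin substrate, 15 min with compound, then 1x NADPH regen, 30–45 min RT dark. Glo detection 30 min, luminescence. Quinidine control.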

Assay [20] concerns the target Cytochrome P450 1A2 (Homo sapiens) (UniProt P05177). Description: qHTS for inhibitors of CYPIA2 against the NCATS DSHEA and TCM libraries (AID 1919976). Further: potency means the concentration at half of the fitted maximal effect. Particulars: recombinant CYP1A2 enzyme activity, luminescence; series mostly up to 37 µM. The procedure, abridged: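 Furafylline served as the plate control. Compounds met CYP1A2 and pro-luciferin substrate 15 min before NADPH regeneration solution (1x) was added; after 30-45 min at RT, P450-Glo reagent was added for 30 min and luminescence was measured.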

Sequence of Cytochrome P450 1A2 (Homo sapiens) (P05177 whole entry, looked up): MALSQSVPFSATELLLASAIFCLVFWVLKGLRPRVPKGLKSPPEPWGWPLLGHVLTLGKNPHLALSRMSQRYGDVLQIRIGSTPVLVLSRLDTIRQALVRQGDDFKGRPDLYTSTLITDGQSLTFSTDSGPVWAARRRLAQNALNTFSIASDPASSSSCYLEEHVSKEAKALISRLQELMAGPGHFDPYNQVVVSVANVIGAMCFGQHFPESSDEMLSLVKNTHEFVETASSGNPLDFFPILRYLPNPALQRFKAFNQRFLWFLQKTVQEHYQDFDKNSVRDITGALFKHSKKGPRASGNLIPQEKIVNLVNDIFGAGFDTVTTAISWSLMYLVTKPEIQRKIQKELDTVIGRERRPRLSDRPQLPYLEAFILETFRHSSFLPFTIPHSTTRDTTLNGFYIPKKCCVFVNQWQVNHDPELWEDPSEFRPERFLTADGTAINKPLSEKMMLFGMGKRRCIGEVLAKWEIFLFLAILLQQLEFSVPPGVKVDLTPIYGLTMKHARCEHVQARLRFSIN
Sequence of Pyruvate kinase (Leishmania mexicana) (Q27686 2-499 E452W): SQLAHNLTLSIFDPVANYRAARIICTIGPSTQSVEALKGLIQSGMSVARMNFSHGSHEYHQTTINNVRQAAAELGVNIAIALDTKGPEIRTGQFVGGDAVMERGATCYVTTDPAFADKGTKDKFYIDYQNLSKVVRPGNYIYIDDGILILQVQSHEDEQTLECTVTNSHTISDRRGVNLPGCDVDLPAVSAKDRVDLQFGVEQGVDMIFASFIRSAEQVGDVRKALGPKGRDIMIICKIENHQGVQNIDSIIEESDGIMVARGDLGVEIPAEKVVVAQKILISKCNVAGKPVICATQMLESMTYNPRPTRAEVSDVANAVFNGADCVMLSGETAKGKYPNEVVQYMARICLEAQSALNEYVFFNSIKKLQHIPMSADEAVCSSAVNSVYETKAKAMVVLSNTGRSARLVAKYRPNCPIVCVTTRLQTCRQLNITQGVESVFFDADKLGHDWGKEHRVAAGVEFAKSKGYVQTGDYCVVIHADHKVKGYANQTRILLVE
Sequence of Alpha-galactosidase A (Homo sapiens) (P06280 whole entry, looked up): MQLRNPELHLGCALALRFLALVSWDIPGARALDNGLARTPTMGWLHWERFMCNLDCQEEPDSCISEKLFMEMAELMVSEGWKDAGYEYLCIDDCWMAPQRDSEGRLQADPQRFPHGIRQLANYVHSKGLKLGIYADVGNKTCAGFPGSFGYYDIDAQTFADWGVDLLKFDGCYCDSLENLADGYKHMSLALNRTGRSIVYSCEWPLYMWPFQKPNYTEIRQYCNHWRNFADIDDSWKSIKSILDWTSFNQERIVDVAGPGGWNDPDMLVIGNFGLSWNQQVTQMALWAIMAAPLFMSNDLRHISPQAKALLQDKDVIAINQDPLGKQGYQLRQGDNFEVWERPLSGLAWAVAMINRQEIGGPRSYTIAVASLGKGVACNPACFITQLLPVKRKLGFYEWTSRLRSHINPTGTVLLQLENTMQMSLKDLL
Sequence of Guanine nucleotide-binding protein G(i) subunit alpha-1 (Homo sapiens) (P63096 whole entry, looked up): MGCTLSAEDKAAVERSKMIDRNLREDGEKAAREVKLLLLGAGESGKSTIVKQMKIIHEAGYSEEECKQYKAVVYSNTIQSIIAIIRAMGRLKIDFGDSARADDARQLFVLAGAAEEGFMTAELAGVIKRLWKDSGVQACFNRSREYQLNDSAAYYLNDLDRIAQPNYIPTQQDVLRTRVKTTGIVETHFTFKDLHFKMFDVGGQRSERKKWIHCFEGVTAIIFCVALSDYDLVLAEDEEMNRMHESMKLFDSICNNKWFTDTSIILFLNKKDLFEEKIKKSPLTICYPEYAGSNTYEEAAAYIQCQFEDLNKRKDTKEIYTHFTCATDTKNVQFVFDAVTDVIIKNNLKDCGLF
Sequence of Cytochrome P450 2D6 (Homo sapiens) (P10635 whole entry, looked up): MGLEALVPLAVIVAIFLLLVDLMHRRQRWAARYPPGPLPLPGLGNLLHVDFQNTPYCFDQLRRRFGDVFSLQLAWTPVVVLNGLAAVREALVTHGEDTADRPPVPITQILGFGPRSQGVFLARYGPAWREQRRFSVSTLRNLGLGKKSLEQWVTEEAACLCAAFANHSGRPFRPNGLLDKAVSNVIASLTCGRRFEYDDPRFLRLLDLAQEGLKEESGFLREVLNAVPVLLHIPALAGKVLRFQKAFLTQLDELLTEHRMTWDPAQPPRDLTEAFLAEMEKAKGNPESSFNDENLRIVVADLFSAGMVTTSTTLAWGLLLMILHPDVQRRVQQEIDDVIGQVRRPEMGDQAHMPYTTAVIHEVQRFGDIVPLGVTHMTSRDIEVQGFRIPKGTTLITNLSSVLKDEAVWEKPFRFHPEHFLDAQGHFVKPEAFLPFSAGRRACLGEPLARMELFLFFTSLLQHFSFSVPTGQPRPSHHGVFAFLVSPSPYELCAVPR
Sequence of Alpha-galactosidase (Coffea arabica) (Q42656 whole entry, looked up): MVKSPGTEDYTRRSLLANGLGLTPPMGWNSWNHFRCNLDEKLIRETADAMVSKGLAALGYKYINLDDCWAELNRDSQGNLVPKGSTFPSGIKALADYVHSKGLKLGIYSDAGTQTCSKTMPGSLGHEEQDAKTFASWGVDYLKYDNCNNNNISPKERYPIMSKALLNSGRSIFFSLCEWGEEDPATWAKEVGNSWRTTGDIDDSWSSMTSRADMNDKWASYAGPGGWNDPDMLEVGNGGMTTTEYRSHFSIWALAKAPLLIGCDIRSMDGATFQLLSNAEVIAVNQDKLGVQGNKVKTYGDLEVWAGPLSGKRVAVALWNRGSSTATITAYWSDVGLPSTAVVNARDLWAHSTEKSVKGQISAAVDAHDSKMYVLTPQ

For the compound `CN1CCN(c2ncc3ncc(=O)n(C)c3n2)CC1`, the outcome in assay [1] was inactive.

With `Clc1ccccc1-c1cncnc1NCCc1cnc[nH]1`, in assay [1], the call was inactive.

In the case of `CCc1c(C(=O)OC)ncc2[nH]c3cc(OC)c(OC)cc3c12`, the result in assay [2], in assay [5], in assay [6], in assay [7] and in assay [8] was inactive. In addition, in [3], the Potency was 5.62 µM (active). Moreover, the Potency result in assay [4] is “inactive”.

Consider `C=CCc1ccc2c(c1)OCO2`, for which the Potency in [9], in assay [10], in [11], in assay [12], in [13] and in assay [14] was over 92 µM each time. Moreover, in [20], the Potency was 15.8 µM (active). Also, the activity change, negative = cytotoxicity in assay [15] is -3.41%; in assay [16] it was -6.05%. For the same compound, in assay [17], the result was inactive. The Potency result in [18] and in [19] was “inactive” in each case.

For `O=C(OC1CCN(CCCl)CC1)C(c1ccccc1)c1ccccc1`, the call in assay [2], in [5], in [6], in assay [7] and in assay [8] was inactive. Moreover, the Potency in [3] is 2.51 µM (active). The Potency entry in assay [4] was “inactive”.

For the compound `COc1ccc2c(c1O)-c1c(OC)c(OC)cc3c1[C@H](C2)N(C)CC3`, in assay [18], the Potency entry was “inactive”.

In the case of `COc1cc2c(cc1O)CC1c3c(cc(O)c(OC)c3-2)CCN1C` (stereo not given), the values for the Potency in assay [19] and in assay [20] were 11.2 µM (active) and 3.98 µM (active), respectively.

`c1ccc(N=Nc2ccccc2)cc1`: the Potency in assay [9] is over 92 µM; in assay [10], 47.9 µM (active); in assay [11] it was over 92 µM; in [12] it was over 92 µM; in assay [13], over 92 µM; in assay [14], over 92 µM. The figures for the activity change, negative = cytotoxicity in [15] and in [16] were 1.26% and -2.38%, respectively. Further, the result in [17] was inactive.
